Compound activity: PubChem, Broad Institute
Pf Dd2 growth: P. falciparum Dd2 growth inhibitors, primary screen, SYBR Green fluorescence, single dose replicates; 72 h; hits give low values; activity change, % at 10 µM; 94,000 tested, 2.3% active; AID 1159554, 2015; in the data active = activity change below about -80%; inconclusive = no clear call, values can overlap the other calls
C diff growth: C. difficile growth inhibitors, primary screen, HTS | Clostridium difficile clinical isolate growth, OD600, 24 h; hits give low values | AID 1259249, 2017 | growth activity, negative = inhibition, % at 16 µg/mL (by protocol) | 86,000 tested, 0.25% active;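 active = mean growth activity at or below -80% and every replicate also at or below -80%; inconclusive = mean at or below -80% but some replicate above -80%; inactive = mean growth activity above -80%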
T cruzi growth-1: T. cruzi intracellular proliferation inhibitors, primary screen, cell-based, beta-gal Tulahuen parasites, NIH3T3 host, luminescence; inhibition, % at 8.34 µM; T. cruzi beta-gal in NIH3T3, GalScreen luminescence, 90 h; 77,000 tested, 5.9% active;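 active = mean inhibition above about 93%, with at least 55% of replicates each passing it, limit read from the data, passing the limit was not always enough; inconclusive = only one of those two conditions holds; inactive = neither condition holds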
T cruzi growth-2: T. cruzi intracellular proliferation inhibitors, confirmation, cell-based, NIH3T3 host, beta-gal parasite, luminescence, cherry-pick. shares compounds with T cruzi growth-1. T. cruzi beta-gal in NIH3T3, GalScreen luminescence, 90 h. inhibition, % at 8.35 µM. 5,600 tested, 72% active;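 active = mean replicate inhibition above about 95% and at least 55% of replicates individually reaching it, limit read from the data; inconclusive = only one of the two criteria is met; inactive = neither criterion is met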
T cruzi growth-3: inhibitors of intracellular T. cruzi replication, confirmation, NIH3T3 host cells, beta-gal parasites, cherry-pick, set 2; shares compounds with T cruzi growth-1; T. cruzi beta-gal in NIH3T3, GalScreen luminescence, 90 h; inhibition, % at 2.09 µM; 5,600 tested, 21% active; AID 651740, 2012;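 active = mean inhibition above about 95%, with at least 55% of replicates also reaching it, limit read from the data; inconclusive = meets just one of the two conditions; inactive = meets neither condition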
3T3 cytotox: cytotoxicity in mouse NIH/3T3 fibroblasts, confirmation, cytotoxicity control for T. cruzi proliferation inhibitor project, cell-based, cherry-pick, single point. shares compounds with T cruzi growth-1. NIH/3T3 viability, CellTiter-Glo ATP luminescence, 90 h. cytotoxicity (signal decrease), % at 8.35 µM. 5,600 tested, 14% active. AID 651742, 2012;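 active = mean signal decrease across replicates above about 35% based on untreated-well scatter, with enough replicates individually passing, limit read from the data; inconclusive = no rule stated though some were filed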
3T3 cytotox 2: NIH/3T3 fibroblast cytotoxicity, confirmation, cytotoxicity control, cell-based, cherry-pick, single point, set 2; shares compounds with T cruzi growth-1; NIH/3T3 viability, CellTiter-Glo ATP luminescence, 90 h; inhibition, % at 24.9 µM; 5,600 tested, 56% active; AID 651744, 2012;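 active = mean loss of cell viability signal at or above a set limit, and enough replicates individually reaching it; inconclusive = meets only the mean limit or only the replicate share; inactive = meets neither condition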
Large screens that a line does not name were inactive (follow-up assays come after a bar, where shown). Compounds with a hit are over-represented: about 6.7% of the library has one in this group of screens.

C[C@@H]1CN([C@@H](C)CO)S(=O)(=O)c2ccc(-c3ccncc3)cc2O[C@H]1CN(C)Cc1ccccc1	T cruzi growth-1 inconclusive | T cruzi growth-2 inactive | T cruzi growth-3 99 | 3T3 cytotox 76 | 3T3 cytotox 2 96
C[C@H]1CCCCO[C@H](CN(C)Cc2ccc(C(=O)O)cc2)[C@@H](C)CN([C@@H](C)CO)C(=O)c2cc(NC(=O)Nc3ccccc3)ccc2O1	none
C[C@H](CO)N1C[C@H](C)[C@H](CN(C)Cc2ccc(C(F)(F)F)cc2)Oc2ccc(NS(=O)(=O)c3cccs3)cc2CC1=O	none
CCS(=O)(=O)N1CCCCN2[C@H](CO)[C@@H](c3ccc(C#Cc4ccccn4)cc3)[C@@H]2C1	none
Cc1noc(C)c1S(=O)(=O)Nc1ccc2c(c1)C(=O)N([C@@H](C)CO)C[C@H](C)[C@@H](CN(C)Cc1ccncc1)OCCCC[C@H](C)O2	none
CO[C@H]1CC[C@@H]2CCN(C)C(=O)[C@H](C)[C@@H](OC)CN(C)C(=O)c3cc(C#N)ccc3OC[C@@H]1O2	none (no result: C diff growth)
C[C@@H]1CN([C@H](C)CO)C(=O)c2cc(NC(=O)Cc3cn(C)c4ccccc34)ccc2O[C@@H]1CN(C)C(=O)Nc1ccc2c(c1)OCO2	none
O=C(Nc1ccccc1)N1CCCCN2[C@H](CO)[C@@H](c3ccc(-c4ccccc4)cc3)[C@@H]2C1	T cruzi growth-1 inconclusive | T cruzi growth-2 109 | T cruzi growth-3 inactive | 3T3 cytotox inactive | 3T3 cytotox 2 104
O=C(c1ccc(F)cc1)N1CCCCN2[C@H](CO)[C@H](c3ccc(C#CC4(O)CCCC4)cc3)[C@@H]2C1	T cruzi growth-1 107 | T cruzi growth-2 103 | T cruzi growth-3 inactive | 3T3 cytotox inactive | 3T3 cytotox 2 inactive
C[C@@H]1CN([C@H](C)CO)S(=O)(=O)c2ccc(-c3cncnc3)cc2O[C@@H]1CN(C)C(=O)c1ccc2c(c1)OCO2	none
COc1ccc(S(=O)(=O)Nc2ccc3c(c2)[C@H]2C[C@H](CC(=O)O)O[C@@H](CO)[C@H]2O3)cc1	none
COc1cccc(S(=O)(=O)Nc2ccc3c(c2)C(=O)N(C)C[C@@H](OC)[C@@H](C)CN(Cc2ccccc2F)[C@@H](C)CO3)c1	none (no result: C diff growth, T cruzi growth-1)
CC(C)NC(=O)NCC[C@H]1CC[C@@H](NC(=O)Nc2ccccc2)[C@H](CO)O1	none (no result: C diff growth)
C[C@H](CO)N1C[C@H](C)[C@@H](CN(C)C(=O)c2cccc(F)c2)Oc2cc(C#CC3CC3)ccc2S1(=O)=O	none (no result: T cruzi growth-1)
Cc1ccc(-c2cnc3c(c2)C(=O)N([C@H](C)CO)C[C@@H](C)[C@H](CN(C)CC2CCCCC2)O3)cc1	none
Cc1ccc(S(=O)(=O)Nc2ccc3c(c2)C(=O)N([C@H](C)CO)C[C@H](C)[C@H](CN(C)S(=O)(=O)c2ccc(C)cc2)OCCCC[C@H](C)O3)cc1	T cruzi growth-1 inconclusive (no result: C diff growth) | T cruzi growth-2 105 | T cruzi growth-3 107 | 3T3 cytotox inactive | 3T3 cytotox 2 inactive
OC[C@@H]1Nc2ccc(C#Cc3ccc(F)cc3)cc2[C@H]2[C@@H]1CCN2Cc1nccs1	T cruzi growth-1 104 (no result: C diff growth) | T cruzi growth-2 98 | T cruzi growth-3 105 | 3T3 cytotox 37 | 3T3 cytotox 2 105
O=C(C[C@@H]1C=C[C@H](NC(=O)c2ccc(F)cc2)[C@H](CO)O1)NCCc1ccccc1	none
N#C[C@@H]1[C@@H](c2ccc(-c3cccc(F)c3)cc2)[C@@H](CO)N1S(=O)(=O)c1cccc(F)c1	T cruzi growth-1 99 | T cruzi growth-2 99 | T cruzi growth-3 inactive | 3T3 cytotox 39 | 3T3 cytotox 2 66
O=C(NCC[C@@H]1CC[C@@H](NC(=O)C2CCC2)[C@H](CO)O1)c1cnccn1	none (no result: C diff growth)
C[C@@H]1CN([C@@H](C)CO)S(=O)(=O)c2ccc(C#CC3CC3)cc2O[C@@H]1CN(C)C(=O)c1cccc(F)c1	none (no result: T cruzi growth-1)
CN1C(=O)c2cc(NC(=O)c3ccc(Cl)cc3)ccc2OC[C@@H]2O[C@@H](CC(=O)NCc3cccc(F)c3)CC[C@@H]21	T cruzi growth-1 103 | T cruzi growth-2 103 | T cruzi growth-3 inactive | 3T3 cytotox inactive | 3T3 cytotox 2 61
O=C(C[C@@H]1CC[C@@H]2[C@H](COC[C@@H](O)CN2Cc2ccc(Cl)cc2)O1)NCc1cccc(F)c1	none (no result: T cruzi growth-1)
Cc1cccc(S(=O)(=O)N2C[C@@H](O)COC[C@@H]3O[C@H](CC(=O)Nc4ccc(-c5ccccc5)cc4)CC[C@H]32)c1	T cruzi growth-1 119 | T cruzi growth-2 107 | T cruzi growth-3 inactive | 3T3 cytotox inconclusive | 3T3 cytotox 2 41
C[C@@H]1CN([C@H](C)CO)C(=O)c2cc(NC(=O)Nc3ccc(F)cc3)ccc2O[C@@H](C)CCCCO[C@H]1CN(C)C	none
CCCC(=O)Nc1ccc2c(c1)OC[C@@H](C)N(CC1CCOCC1)C[C@@H](C)[C@@H](OC)CN(C)C2=O	none
CC(C)C#Cc1ccc2c(c1)O[C@@H](CN(C)C(=O)Nc1ccccc1)[C@H](C)CN([C@@H](C)CO)S2(=O)=O	none (no result: T cruzi growth-1)
C[C@@H]1CCCCO[C@H](CN(C)C(=O)CCC(F)(F)F)[C@@H](C)CN([C@@H](C)CO)C(=O)c2cc(NS(=O)(=O)c3ccccc3)ccc2O1	none
CN(C)C(=O)c1cccc(-c2ccc3c(c2)[C@@H]2[C@@H](CCN2C(=O)c2ccc4c(c2)OCO4)[C@@H](CO)N3)c1	none
CN1C(=O)c2cc(NS(C)(=O)=O)ccc2OC[C@@H]2O[C@H](CC(=O)NCc3ccc(-c4ccccc4)cc3)CC[C@@H]21	none (no result: Pf Dd2 growth)
